# Reference: the supplement of paper PMC4466140
# ± gives the standard deviation of the averaged measurements.
# B1: unnamed (peptide)
# chain: FYHRPAPKPPVTKKV
# B2: unnamed (peptide)
# chain: HPRFVSPRIPSRIVK
# B3: unnamed (peptide)
# chain: VSKLRSPNTPRRLRK
# What was measured:
# Test in all cases: SPOT peptide array binding signal intensity (averaged, normalized) (arbitrary units (background-subtracted, floor 0; scale differs between SH3 domains)); higher = stronger binding of the SH3 domain to the peptide
# [1] = biological target: AgAbp1
# Outline: (§1)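 Peptides were synthetic 15-mers on cellulose membranes, with every cysteine replaced by serine. They were incubated overnight at 4°C with GST-SH3 domains from four yeast species at 10 μg/ml in TBS-based blocking buffer. Binding signal, the replicate-averaged normalized and background-subtracted spot intensity, is in arbitrary units that differ between domains.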
# [2] = biological target: AgBbc1
# Outline: as §1
# [3] = biological target: AgBem1-D1
# Outline: as §1
# [4] = biological target: AgBzz1-D1
# Outline: as §1
# [5] = biological target: AgBzz1-D2
# Outline: as §1
# [6] = biological target: AgCyk3
# Outline: as §1
# [7] = biological target: AgFus1
# Outline: as §1
# [8] = biological target: AgHof1
# Outline: as §1
# [9] = biological target: AgHse1
# Outline: as §1
# [10] = biological target: AgLsb1
# Outline: as §1
# [11] = biological target: AgLsb4
# Outline: as §1
# [12] = biological target: AgMyo5
# Outline: as §1
# [13] = biological target: AgNbp2
# Outline: as §1
# [14] = biological target: AgRvs167
# Outline: as §1
# [15] = biological target: AgSho1
# Outline: as §1
# [16] = biological target: AgSla1-D1-D2
# Outline: as §1
# [17] = biological target: AgSla1-D3
# Outline: as §1
# [18] = biological target: CaAbp1-D1
# Outline: as §1
# [19] = biological target: CaAbp1-D2
# Outline: as §1
# [20] = biological target: CaBbc1
# Outline: as §1
# [21] = biological target: CaBem1-D1
# Outline: as §1
# [22] = biological target: CaBzz1-D1
# Outline: as §1
# [23] = biological target: CaBzz1-D2
# Outline: as §1
# [24] = biological target: CaCyk3
# Outline: as §1
# [25] = biological target: CaFus1
# Outline: as §1
# [26] = biological target: CaHof1
# Outline: as §1
# [27] = biological target: CaHse1
# Outline: as §1
# [28] = biological target: CaLsb1
# Outline: as §1
# [29] = biological target: CaLsb4
# Outline: as §1
# [30] = biological target: CaMyo5
# Outline: as §1
# [31] = biological target: CaNbp2
# Outline: as §1
# [32] = biological target: CaRvs167
# Outline: as §1
# [33] = biological target: CaRvs167-3
# Outline: as §1
# [34] = biological target: CaSho1
# Outline: as §1
# [35] = biological target: CaSla1-D1-D2
# Outline: as §1
# [36] = biological target: CaSla1-D3
# Outline: as §1
# [37] = biological target: ScAbp1
# Outline: as §1
# [38] = biological target: ScBbc1
# Outline: as §1
# [39] = biological target: ScBem1-D1
# Outline: as §1
# [40] = biological target: ScBzz1-D1
# Outline: as §1
# [41] = biological target: ScBzz1-D2
# Outline: as §1
# [42] = biological target: ScCyk3
# Outline: as §1
# [43] = biological target: ScFus1
# Outline: as §1
# [44] = biological target: ScHof1
# Outline: as §1
# [45] = biological target: ScHse1
# Outline: as §1
# [46] = biological target: ScLsb1
# Outline: as §1
# [47] = biological target: ScLsb2
# Outline: as §1
# [48] = biological target: ScLsb3
# Outline: as §1
# [49] = biological target: ScLsb4
# Outline: as §1
# [50] = biological target: ScMyo3
# Outline: as §1
# [51] = biological target: ScMyo5
# Outline: as §1
# [52] = biological target: ScNbp2
# Outline: as §1
# [53] = biological target: ScPex13
# Outline: as §1
# [54] = biological target: ScRvs167
# Outline: as §1
# [55] = biological target: ScSho1
# Outline: as §1
# [56] = biological target: ScSla1-D1-D2
# Outline: as §1
# [57] = biological target: ScSla1-D3
# Outline: as §1
# [58] = biological target: SpAbp1-D1
# Outline: as §1
# [59] = biological target: SpBbc1
# Outline: as §1
# [60] = biological target: SpBzz1-D1
# Outline: as §1
# [61] = biological target: SpBzz1-D2
# Outline: as §1
# [62] = biological target: SpCyk3
# Outline: as §1
# [63] = biological target: SpHof1
# Outline: as §1
# [64] = biological target: SpHof1-2
# Outline: as §1
# [65] = biological target: SpHof1-3
# Outline: as §1
# [66] = biological target: SpHse1
# Outline: as §1
# [67] = biological target: SpLsb1
# Outline: as §1
# [68] = biological target: SpLsb4
# Outline: as §1
# [69] = biological target: SpMyo1
# Outline: as §1
# [70] = biological target: SpNbp2
# Outline: as §1
# [71] = biological target: SpPex13
# Outline: as §1
# [72] = biological target: SpRvs167
# Outline: as §1
# [73] = biological target: SpSla1-D1-D2
# Outline: as §1
# [74] = biological target: SpSla1-D3
# Outline: as §1
binder,measurement,setting,value
B1,SPOT peptide array binding signal intensity,[1],250
same,SPOT peptide array binding signal intensity,[2],123
same,SPOT peptide array binding signal intensity,[3],68
same,SPOT peptide array binding signal intensity,[4],89
same,SPOT peptide array binding signal intensity,[5],65
same,SPOT peptide array binding signal intensity,[6],6
same,SPOT peptide array binding signal intensity,[7],≤ 0
same,SPOT peptide array binding signal intensity,[8],3
same,SPOT peptide array binding signal intensity,[9],≤ 0
same,SPOT peptide array binding signal intensity,[10],138
same,SPOT peptide array binding signal intensity,[11],≤ 0
same,SPOT peptide array binding signal intensity,[12],38.8
same,SPOT peptide array binding signal intensity,[13],1040
same,SPOT peptide array binding signal intensity,[14],1.33
same,SPOT peptide array binding signal intensity,[15],≤ 0
same,SPOT peptide array binding signal intensity,[16],≤ 0
same,SPOT peptide array binding signal intensity,[17],6.5
same,SPOT peptide array binding signal intensity,[18],281
same,SPOT peptide array binding signal intensity,[19],269
same,SPOT peptide array binding signal intensity,[20],454
same,SPOT peptide array binding signal intensity,[21],364
same,SPOT peptide array binding signal intensity,[22],2440
same,SPOT peptide array binding signal intensity,[23],529
same,SPOT peptide array binding signal intensity,[24],10.5
same,SPOT peptide array binding signal intensity,[25],≤ 0
same,SPOT peptide array binding signal intensity,[26],≤ 0
same,SPOT peptide array binding signal intensity,[27],≤ 0
same,SPOT peptide array binding signal intensity,[28],3
same,SPOT peptide array binding signal intensity,[29],≤ 0
same,SPOT peptide array binding signal intensity,[30],8
B2,SPOT peptide array binding signal intensity,[1],258
same,SPOT peptide array binding signal intensity,[2],502
same,SPOT peptide array binding signal intensity,[3],182
same,SPOT peptide array binding signal intensity,[4],185
same,SPOT peptide array binding signal intensity,[5],23.5
same,SPOT peptide array binding signal intensity,[6],1
same,SPOT peptide array binding signal intensity,[7],239
same,SPOT peptide array binding signal intensity,[8],116
same,SPOT peptide array binding signal intensity,[9],176
same,SPOT peptide array binding signal intensity,[10],138
same,SPOT peptide array binding signal intensity,[11],28
same,SPOT peptide array binding signal intensity,[12],11
same,SPOT peptide array binding signal intensity,[13],390
same,SPOT peptide array binding signal intensity,[14],12.3
same,SPOT peptide array binding signal intensity,[15],13
same,SPOT peptide array binding signal intensity,[16],62.5
same,SPOT peptide array binding signal intensity,[17],32.5
same,SPOT peptide array binding signal intensity,[18],322
same,SPOT peptide array binding signal intensity,[19],83.5
same,SPOT peptide array binding signal intensity,[20],1520
same,SPOT peptide array binding signal intensity,[21],226
same,SPOT peptide array binding signal intensity,[22],255
same,SPOT peptide array binding signal intensity,[23],149
same,SPOT peptide array binding signal intensity,[24],17
same,SPOT peptide array binding signal intensity,[25],373
same,SPOT peptide array binding signal intensity,[26],2
same,SPOT peptide array binding signal intensity,[27],25
same,SPOT peptide array binding signal intensity,[28],1
same,SPOT peptide array binding signal intensity,[29],933
same,SPOT peptide array binding signal intensity,[30],13.8
same,SPOT peptide array binding signal intensity,[31],428
same,SPOT peptide array binding signal intensity,[32],230
same,SPOT peptide array binding signal intensity,[33],5.75
same,SPOT peptide array binding signal intensity,[34],170
same,SPOT peptide array binding signal intensity,[35],736
same,SPOT peptide array binding signal intensity,[36],11.5
same,SPOT peptide array binding signal intensity,[37],238
same,SPOT peptide array binding signal intensity,[38],283
same,SPOT peptide array binding signal intensity,[39],21.5
same,SPOT peptide array binding signal intensity,[40],62
same,SPOT peptide array binding signal intensity,[41],73.5
same,SPOT peptide array binding signal intensity,[42],12
same,SPOT peptide array binding signal intensity,[43],147
same,SPOT peptide array binding signal intensity,[44],8.75
same,SPOT peptide array binding signal intensity,[45],820
same,SPOT peptide array binding signal intensity,[46],531
same,SPOT peptide array binding signal intensity,[47],694
same,SPOT peptide array binding signal intensity,[48],2050
same,SPOT peptide array binding signal intensity,[49],114
same,SPOT peptide array binding signal intensity,[50],27
same,SPOT peptide array binding signal intensity,[51],32.5
same,SPOT peptide array binding signal intensity,[52],510
same,SPOT peptide array binding signal intensity,[53],86.2
same,SPOT peptide array binding signal intensity,[54],820
same,SPOT peptide array binding signal intensity,[55],256
same,SPOT peptide array binding signal intensity,[56],720
same,SPOT peptide array binding signal intensity,[57],36
same,SPOT peptide array binding signal intensity,[58],180
same,SPOT peptide array binding signal intensity,[59],19
same,SPOT peptide array binding signal intensity,[60],350
same,SPOT peptide array binding signal intensity,[61],1
same,SPOT peptide array binding signal intensity,[62],4
same,SPOT peptide array binding signal intensity,[63],145
same,SPOT peptide array binding signal intensity,[64],15.8
same,SPOT peptide array binding signal intensity,[65],295
same,SPOT peptide array binding signal intensity,[66],318
same,SPOT peptide array binding signal intensity,[67],1380
same,SPOT peptide array binding signal intensity,[68],2670
same,SPOT peptide array binding signal intensity,[69],49
same,SPOT peptide array binding signal intensity,[70],78.5
same,SPOT peptide array binding signal intensity,[71],32
same,SPOT peptide array binding signal intensity,[72],254
same,SPOT peptide array binding signal intensity,[73],1.5
same,SPOT peptide array binding signal intensity,[74],11
B3,SPOT peptide array binding signal intensity,[61],≤ 0
same,SPOT peptide array binding signal intensity,[62],5.75 ± 4.6
same,SPOT peptide array binding signal intensity,[63],183 ± 6
same,SPOT peptide array binding signal intensity,[64],17 ± 8.5
same,SPOT peptide array binding signal intensity,[65],319 ± 74
same,SPOT peptide array binding signal intensity,[66],172 ± 74
same,SPOT peptide array binding signal intensity,[67],33.8 ± 4.6
same,SPOT peptide array binding signal intensity,[68],2990 ± 950
same,SPOT peptide array binding signal intensity,[69],3.25 ± 2.5
same,SPOT peptide array binding signal intensity,[70],109 ± 68
same,SPOT peptide array binding signal intensity,[71],5.5 ± 2.1
same,SPOT peptide array binding signal intensity,[72],195 ± 91
same,SPOT peptide array binding signal intensity,[73],10.2 ± 3.9
same,SPOT peptide array binding signal intensity,[74],2.5 ± 0.71
